# Screens deposited in PubChem BioAssay by several laboratories.
# BoNT-A LC inh2 = BoNT/A light chain protease inhibitors, primary screen, biochemical, flow cytometry, MLPCN library; inhibition, % at 10 µM; multiplex microsphere protease substrate cleavage; Botulinum neurotoxin type A light chain protease (Clostridium botulinum A str. ATCC 3502); actives 0.17% (n = 360,000); also: plate controls were buffer without enzyme for full effect and enzyme alone for no effect
# Anthrax LF inh2 = Bacillus anthracis LF protease inhibitors, primary screen, biochemical, multiplex microsphere, MLPCN library | actives 0.12% (n = 360,000) | inhibition, % at 10 µM | multiplex microsphere protease cleavage assay | Lethal factor (Bacillus anthracis), P15917; also: plate controls were buffer without enzyme for full effect and enzyme alone for no effect
# Target sequence (P15917 whole entry, looked up): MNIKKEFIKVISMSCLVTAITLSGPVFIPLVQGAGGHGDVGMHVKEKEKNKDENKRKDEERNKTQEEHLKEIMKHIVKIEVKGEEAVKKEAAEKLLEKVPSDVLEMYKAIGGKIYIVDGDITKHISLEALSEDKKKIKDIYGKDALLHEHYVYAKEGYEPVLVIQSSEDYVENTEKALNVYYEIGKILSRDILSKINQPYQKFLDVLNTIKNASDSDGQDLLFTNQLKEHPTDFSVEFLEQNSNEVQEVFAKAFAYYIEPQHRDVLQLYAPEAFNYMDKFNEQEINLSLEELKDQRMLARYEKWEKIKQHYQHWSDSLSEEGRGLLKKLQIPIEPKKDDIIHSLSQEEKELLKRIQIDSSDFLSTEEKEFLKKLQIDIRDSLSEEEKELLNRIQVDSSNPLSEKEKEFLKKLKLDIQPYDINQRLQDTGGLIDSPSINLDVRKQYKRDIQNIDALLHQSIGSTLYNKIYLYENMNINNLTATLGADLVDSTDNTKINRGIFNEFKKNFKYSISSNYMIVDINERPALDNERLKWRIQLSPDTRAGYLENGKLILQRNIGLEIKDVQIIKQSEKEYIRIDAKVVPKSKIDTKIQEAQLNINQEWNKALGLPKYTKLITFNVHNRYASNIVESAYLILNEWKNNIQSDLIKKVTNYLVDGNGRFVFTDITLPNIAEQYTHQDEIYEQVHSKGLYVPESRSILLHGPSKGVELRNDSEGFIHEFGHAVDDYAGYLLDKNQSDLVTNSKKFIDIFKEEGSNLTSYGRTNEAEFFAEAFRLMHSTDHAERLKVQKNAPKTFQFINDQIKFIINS
# PriA SSB inh = inhibitors of Klebsiella pneumoniae PriA binding to SSB C-terminal tail, primary screen, biochemical, AlphaScreen; PriA–SSB C-terminal tail interaction (Klebsiella pneumoniae); AlphaScreen SSBct-PriA binding, biotinylated peptide; actives 0.6% (n = 430,000); inhibition, % at 33 µM; in the data active = inhibition mostly above about 37%, no sharp cut-off; inactive = mostly below about 20%;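 also: plate controls were negative control peptide for no effect and reference peptide for full effect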
# BoNT-F LC inh = BoNT/F light chain protease inhibitors, primary screen, biochemical, flow cytometry, MLPCN library; Multiplex microsphere protease cleavage assay; inhibition, % at 10 µM; actives 0.22% (n = 360,000); in the data active = inhibition above about 35%, passing the limit was not always enough; inconclusive = no clear call, values can overlap the other calls; also: plate controls were buffer without enzyme for full effect and enzyme alone for no effect
# Autofluor counter = compound fluorescence in toxin protease inhibitor counterscreen | compound autofluorescence counterscreen, microsphere flow cytometry; active compounds read high | AID 624483 | fluorescence intensity (concentration not given with the values) | actives 3.1% (n = 360,000); in the data active = fluorescence intensity above about 16000; inconclusive = no clear call, values can overlap the other calls
# BoNT-A LC CP2 = BoNT/A light chain protease inhibitors, confirmation, biochemical, flow cytometry, cherry pick 2. inhibition, % at 10 µM. multiplex microsphere protease cleavage assay. shares compounds with BoNT-A LC inh2. AID 602325, 2012. actives 10% (n = 150); in the data active = inhibition above about 24%
# LF protease CP2 = Bacillus anthracis LF protease inhibitors, confirmation, biochemical, multiplex microsphere; shares compounds with BoNT-A LC inh2; multiplex microsphere protease cleavage assay; inhibition, % at 10 µM; actives 7% (n = 150); AID 602327, 2012; in the data active = inhibition above about 25%
# BoNT-F LC CP2 = BoNT/F light chain protease inhibitors, confirmation, biochemical, flow cytometry, cherry pick 2; actives 7% (n = 150); multiplex microsphere protease cleavage assay; inhibition, % at 10 µM; shares compounds with BoNT-A LC inh2; in the data active = inhibition above about 25%
# The depositor's hits bear a star; ? = inconclusive; . = no result given; ! = not confirmed by another sample. Shown are actives, neighbours in structure and some others; about 3.1% of the full set was active somewhere. Rule as the data show it, unless noted: active = inhibition above about 30%; inconclusive = no clear call, values can overlap the other calls; inactive = below that.
SMILES,BoNT-A LC inh2,Anthrax LF inh2,PriA SSB inh,BoNT-F LC inh,Autofluor counter,BoNT-A LC CP2,LF protease CP2,BoNT-F LC CP2
COc1cc(N(C)C)ccc1C=c1c2ccccc2n2c1cc(-c1ccccc1)[n+]2C,56.5*,-45.0,92.0,-112.0,1971,29.8*,5.1,-62.3
Cc1cc(C)cc(NC(=O)c2ccc(CSc3nnnn3C)cc2)c1,0.4,-1.3,5.2,-2.2,2400,.,.,.
Cc1ccc(-c2nnn(CC(=O)N(c3ccccc3)C(C(=O)NC(C)(C)C)c3cccs3)n2)o1 (stereo unspecified),0.2,3.4,-7.4,21.7,3275,.,.,.
C#CCOCCOCCOCCNc1nc(N2CCN(C(=O)CCCCCCCCCCNC(=O)[C@H]([C@@H](C)CC)n3cc(CCCCCN)nn3)CC2)nc(N2CCN(C(=O)CCCCCCCCCCNC(=O)[C@H]([C@@H](C)CC)n3cc(CCCCN=C(N)N)nn3)CC2)n1,-0.6,-15.4,.,-58.1,3328,.,.,.
COC(=O)c1c(NC(=O)c2ccc(Cl)s2)sc(C)c1C,.,.,-11.0,.,.,.,.,.
Cc1ccc(C(=O)OCC(=O)c2c[nH]c3ccccc23)cc1,0.5,1.0,3.2,-6.2,2547,4.1,3.3,14.4
CC(C)Cc1ccc(C(C)C(=O)OCC(=O)c2c[nH]c3ccccc23)cc1 (stereo unspecified),-0.1,-0.9,-37.6,2.6,11396,1.9,-1.4,5.8
Cc1cccc(NC(=O)NCc2ccc3c(c2)cc(C)n3C)c1,58.5*,-131.0,45.9*,-149.3,1708,21.0,3.4,-37.2
O=C(NCC1CCCN1c1nc2ccccc2o1)c1cc(-c2ccccc2)on1 (stereo unspecified),.,.,-16.0,.,.,.,.,.
COc1cc(NC(=O)CC(C)C)ccc1NC(=O)c1ccco1,-1.0,0.2,5.1,-8.4,10922,.,.,.
O=C(NCCCN1CCOC(c2ccccc2)C1)C(=O)Nc1ccccc1Cl (stereo unspecified),.,.,4.0,.,.,.,.,.
O=C(CN1N=NC2C(=O)N(c3ccc(Br)cc3)C(=O)C21)Nc1ccccc1F (stereo unspecified),.,.,-6.0,.,.,.,.,.
O=C(COc1ccccc1)OCC(=O)c1c[nH]c2ccccc12,0.4,-5.1,-8.0,0.0,2839,0.8,0.9,3.2
O=C(CSc1ccc(NC(=O)c2ccccc2F)nn1)Nc1ccc2c(c1)OCO2,.,.,-8.0,.,.,.,.,.
COc1ccccc1Cc1c(-c2ccc(F)cc2)nc2cc(C)c(Br)c(C)n12,1.2,9.2,.,-19.5,6390,24.7*,-3.7,21.3
O=C(Nc1ccon1)c1ccccc1Cl,0.3,2.7,-12.6,3.7,8322,.,.,.
Cc1ccc(S(=O)(=O)N(C)c2nc3ccccc3[nH]c2=S)cc1,0.9,2.1,-5.8,1.6,5879,.,.,.
COc1ccc2cc(C3=CC(=O)CC(C)(C)C3=O)ccc2c1,26.5,32.1*,.,22.0,3419,8.6,5.7,3.5
O=C(NCc1ccnc(-c2ccsc2)c1)c1ccccc1F,.,.,-9.0,.,.,.,.,.
COc1ccc(C(=O)OCC(=O)c2c[nH]c3ccccc23)cc1OC,36.9*,39.2*,-8.7,-11.4,5543,27.7*,3.3,-10.7
Cc1cc2cc(CNC(=O)Nc3cccc(Cl)c3)ccc2n1C,48.4*,-137.0,59.8*!,-140.3,1277,8.1,8.9,10.2
COc1ccccc1Cc1c(-c2ccccc2)nc2cc(C)c(Br)c(C)n12,1.2,7.3,.,-3.0,4357,2.9,-1.6,-2.9
COc1ccc(NC(=O)c2cc(S(=O)(=O)N3CCCC3)ccc2C)cn1,11.7,44.9*,4.1,73.3*,2946,1.2,-2.1,-1.2
CCCCCCCCC(c1nc2cc(C)c(C)cc2[nH]1)n1c(=O)c(-c2ccccc2Br)nc2ccccc21 (stereo unspecified),28.3,16.4,.,7.2,4821,28.1*,2.4,18.9
CCOc1cc(NC(=S)Nc2cccc(OC)c2)c(OCC)cc1NC(=O)c1ccc(C)cc1,0.1,2.1,25.5,-3.3,5883,.,.,.
SMILES,BoNT-A LC inh2,Anthrax LF inh2,PriA SSB inh,BoNT-F LC inh,Autofluor counter,BoNT-A LC CP2,LF protease CP2,BoNT-F LC CP2
COc1ccccc1Cc1c(-c2ccc(C)cc2)nc2cc(C)c(Br)c(C)n12,1.8,4.4,.,-1.5,4617,10.1,7.0,19.4
O=C(CC1CCCC1)NCCOc1ccc2nnc(-c3cccc(F)c3)n2n1,.,.,-15.0,.,.,.,.,.
COc1ccc(-n2c(O)c(C=NNS(=O)(=O)c3ccc(C)cc3)c3ccccc3c2=O)cc1OC,.,.,9.4,.,.,.,.,.
CS(=O)(=O)c1ccc2nc(NS(=O)(=O)c3cc(Cl)c(Cl)cc3Cl)sc2c1,.,.,-5.0,.,.,.,.,.
O=C(NC1CCC(Oc2ncc(F)cn2)CC1)c1ccsc1 (stereo unspecified),.,.,-20.0,.,.,.,.,.
Cn1ccc2c(-c3cccnc3)cc3c(c21)C1CCC3C1 (stereo unspecified),0.8,4.2,.,1.5,5938,1.7,0.4,9.6
CCOC(=O)c1nn(-c2ccccc2)c(=O)cc1NC(=O)c1ccc(S(=O)(=O)N2CCCC2)cc1,.,.,-1.0,.,.,.,.,.
COc1cc2c(cc1NC(=O)CCC(=O)O)oc1ccccc12,-2.3,19.5,-5.8,-2.0,4232,.,.,.
Cc1cc2nc(-c3cccc(Br)c3)c(Cc3cccc(Cl)c3)n2c(C)c1Br,0.1,-4.7,.,-8.4,5299,11.7,2.6,44.8*
Cc1ccc(-c2cn3c(CC(=O)NCCc4ccccc4)csc3n2)cc1,.,.,-5.0,.,.,.,.,.
Cn1ccc2c(-c3ccc(F)cc3F)cc3c(c21)C1CCC3C1 (stereo unspecified),15.6,7.2,.,-12.3,4959,1.6,-2.4,-9.5
O=C(OCC(=O)c1c[nH]c2ccccc12)c1cc(Br)ccc1O,0.6,-1.1,-9.8,-2.4,3144,2.1,-0.8,8.2
Cn1ccc2c(-c3ccc(F)nc3)cc3c(c21)C1CCC3C1 (stereo unspecified),50.3*,37.2*,.,4.6,3942,33.4*,32.2*,0.8
COc1ccc(-c2cc3c(c4c2ccn4C)C2CCC3C2)cc1OC (stereo unspecified),20.5,6.5,.,-30.3,4059,13.6,2.7,-22.0
COc1ccc(/C=C/C(=O)Nc2nnc(-c3ccco3)o2)cc1OC,.,.,-2.0,.,.,.,.,.
CCCCC(c1nc2ccccc2[nH]1)n1c(=O)c(-c2ccccc2)nc2cc(C)c(C)cc21 (stereo unspecified),30.3*,34.0*,.,5.2,3875,11.1,7.7,11.0
O=C(NC[C@@H](c1ccco1)N1CCN(c2ccccc2F)CC1)C1CC1,.,.,-20.0,.,.,.,.,.
CCc1nnc2c3c(-c4ccc(F)cc4)c(C)sc3ncn12,.,.,-4.0,.,.,.,.,.
Cc1cc2cc(CNC(=O)c3ccc(S(=O)(=O)N4CCCCC4)cc3)ccc2[nH]1,44.3*,-64.2,7.4,-86.6,3901,10.2,8.4,11.3
Cc1cccc(C2=N/C(=C\c3cccs3)C(=O)O2)c1,0.7,5.6,-6.3,0.2,4541,.,.,.
